RE007 growth inh: less growth of the S. pombe RE007 Vpr strain. S. pombe RE007 Vpr strain, BacTiter-Glo ATP luminescence, 24 h. Potency, µM (highest dose often 92.2 µM), for the others: at the highest dose activity change, negative = less growth, most hits filed as inhibitors. actives 0.21% (n = 360,000). AID 651644; active = well fitted falling curve with a large enough effect; note: potency is the fitted concentration of half-maximal effect; % is set by controls: 0 for no effect and ±100 for the full control effect; nearly all actives have a fitted effect of over 50% in size
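Fission yeast RE007 carrying one integrated HIV-1 vpr copy, seeded at OD 0.01 in PMG+AL medium with 23 nL pinned compound. Grown 24 h at 30 degrees; viability read by BacTiter-Glo luminescence after 5 min.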
Shiga toxin inh: blocks Shiga toxin action in Vero cells | Vero cells, Shiga toxin protein synthesis inhibition reporter | inhibition, % at 38.7 µM | actives 9.2% (n = 290,000) | AID 2315; in the data active = inhibition mostly above about 28%, no sharp cut-off; inactive = mostly below about 43%; note: 0% is about no effect
TbPYK inhibitor: inhibitors of Trypanosoma brucei pyruvate kinase; Q57TT1; TbPYK enzyme, Kinase-Glo Plus ATP luminescence, 45 min; Potency, µM (doses to about 76.8 µM), for inactives: at the top dose activity, negative = inhibition, most hits filed as inhibitors; actives 0.12% (n = 410,000); AID 624173; note: potency is the fitted concentration of half-maximal effect; % is set by controls: 0 for no effect and ±100 for the full control effect; nearly all actives have a fitted effect of over 50% in size
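In this concentration-response screen, enzyme-free wells defined baseline while DMSO plates tracked drift. Each reaction combined TbPYK, substrate, compound and 130 uM ADP for 45 min at room temperature. Kinase-Glo Plus luminescence gave the signal.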
Giardia FBPA inh: blocks Giardia fructose-bisphosphate aldolase activity; A8B2U2; AID 2451; purified Giardia FBPA; Potency, µM (series often up to 59.6 µM), inactives show top-dose activity, negative = inhibition, actives largely listed as inhibitors; actives 0.71% (n = 290,000); note: potency is the fitted concentration of half-maximal effect; % is set by controls: 0 for no effect and ±100 for the full control effect; nearly all actives have a fitted effect of over 55% in size
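Giardia FBPA (40 nM reagent) was preincubated 10 min at RT with compound (up to 57.5 uM final), then substrate plus GAPDH/TPI/NAD/arsenate coupling system with diaphorase/resazurin was added; resorufin fluorescence (525/598 nm) was read after 20 min.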
LmPK inh: inhibitors of Leishmania mexicana pyruvate kinase; Q27686; purified LmPK, Kinase-Glo ATP luminescence, 1 h; Potency, µM (highest dose often 57.5 µM), without a hit: at the top dose activity change, negative = inhibition, usual class: inhibitors; actives 0.37% (n = 290,000); AID 1721; note: potency is the fitted concentration of half-maximal effect; % is set by controls: 0 for no effect and ±100 for the full control effect
Target sequence (Q27686 whole entry, looked up): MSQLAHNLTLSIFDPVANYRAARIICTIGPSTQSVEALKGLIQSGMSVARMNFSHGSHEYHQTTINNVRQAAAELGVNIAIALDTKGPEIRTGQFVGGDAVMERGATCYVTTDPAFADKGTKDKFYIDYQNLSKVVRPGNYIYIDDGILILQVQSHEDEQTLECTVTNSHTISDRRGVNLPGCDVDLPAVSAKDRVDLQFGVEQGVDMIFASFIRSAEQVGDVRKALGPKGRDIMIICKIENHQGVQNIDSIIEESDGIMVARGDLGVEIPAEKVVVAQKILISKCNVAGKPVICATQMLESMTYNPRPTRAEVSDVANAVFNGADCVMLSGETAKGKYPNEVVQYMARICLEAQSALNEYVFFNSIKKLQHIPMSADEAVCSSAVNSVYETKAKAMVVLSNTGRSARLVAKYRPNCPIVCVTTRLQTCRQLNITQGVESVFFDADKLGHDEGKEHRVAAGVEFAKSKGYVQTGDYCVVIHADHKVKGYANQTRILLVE
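Purified LmPK (0.1 nM) converted ADP (0.1 mM) to ATP with PEP (0.5 mM) in imidazole buffer pH 7.2 with KCl and MgCl2, 1 h at room temperature. ATP was read by Kinase-Glo luminescence; data normalized to uninhibited and no-enzyme controls.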
CHX counter: counter-screen for Shiga toxin inhibitors: cycloheximide protein synthesis inhibition. AID 2314. max response, %. actives 12% (n = 300,000). cell reporter, cycloheximide protein synthesis inhibition counterscreen; in the data active = max response mostly above about 13%, no sharp cut-off; inactive = mostly below about 14%; note: read at 38.3 µM for the half of the compounds with a filed dose; 0% is about no effect
Numbers without * were called inactive; [ ] = another dose, or the depositor's remark. This is one part of a sample in which hits are shown more often than they occur. Unless noted, calls come from the whole dose curve; as a rule, active = well fitted curve in the direction sought with a large enough effect; inconclusive = small, poorly fitted or top-dose-only effect, or another doubt; inactive = no such curve, though single readings can be large; an effect the other way counts as inactive or inconclusive.

Screening CCCCSCCCNC(=O)CN1C(=O)COc2ccc(S(=O)(=O)N3CCCC3)cc21 returned TbPYK inhibitor 2%.
O=C(CC(=O)c1ccccc1)Nc1cccnc1 was read as RE007 growth inh -22%, Shiga toxin inh 11, TbPYK inhibitor -1%, Giardia FBPA inh -4%, LmPK inh -7% and CHX counter 24*.
Cc1c(C(C)(C)C)sc(=NC(=O)c2ccccc2O)n1C was read as RE007 growth inh -4%, Shiga toxin inh 82*, TbPYK inhibitor 22%, Giardia FBPA inh 4%, LmPK inh -1% and CHX counter 38*.
N#C/C(=C\c1cccs1)C(=O)NCC1CCCO1 (configuration not stated) was read as RE007 growth inh 10%, Shiga toxin inh 80*, TbPYK inhibitor -1%, Giardia FBPA inh 0%, LmPK inh -6% and CHX counter 25*.
Cc1cccc(NC(=O)C2(c3ccccc3)CC2(Cl)Cl)c1 (configuration not stated) was read as RE007 growth inh 9%, Shiga toxin inh 13, TbPYK inhibitor -6%, Giardia FBPA inh -7%, LmPK inh 5% and CHX counter 3.
`COc1ccc(S(=O)(=O)Nc2ccc3c(c2)OCO3)cc1C` gave RE007 growth inh -13%, Shiga toxin inh -4, TbPYK inhibitor -3%, Giardia FBPA inh 6%, LmPK inh 3% and CHX counter -2.
`NNC(=O)c1ccc(COc2cccc3ccccc23)o1` gave RE007 growth inh 5%, Shiga toxin inh 22, TbPYK inhibitor 0%, Giardia FBPA inh -7%, LmPK inh 2% and CHX counter 8.
`Cc1ccc(OCC(=O)Nc2cc(C(C)(C)C)on2)cc1C` gave RE007 growth inh -26%, Shiga toxin inh -12, TbPYK inhibitor 1%, LmPK inh -8% and CHX counter -2.
For c1ccc(Nc2nc(-c3ccoc3)nc3ccccc23)cc1 the results were Giardia FBPA inh -10%.
For O=S1(=O)CCN2C(=N1)Sc1c2ccc2c1CCCC2 the results were RE007 growth inh 11%, Shiga toxin inh 69*, TbPYK inhibitor -18%, Giardia FBPA inh -23%, LmPK inh 6% and CHX counter 25*.
Screening Cc1ccc2c(=O)cc(C(=O)Nc3c(C(=O)c4ccccc4)oc4ccccc34)oc2c1C returned TbPYK inhibitor 3%.
For NS(=O)(=O)c1ccc(NC(=O)COC(=O)CCc2ccc(S(=O)(=O)N3CCOCC3)cc2)cc1 the results were RE007 growth inh -4%, Shiga toxin inh -10, TbPYK inhibitor -24%, Giardia FBPA inh -2%, LmPK inh 3% and CHX counter 8.
Screening S=c1[nH]nc(-c2ccc(Cl)cc2)n1-c1ccc(Cl)cc1 returned RE007 growth inh 7%, Shiga toxin inh -9, TbPYK inhibitor inconclusive, Giardia FBPA inh inconclusive, LmPK inh inconclusive and CHX counter -2.
For O=C(Cn1nc(-c2ccccc2)nc1-c1ccccc1)OC1CCCCC1 the results were RE007 growth inh -8%, Shiga toxin inh 11, TbPYK inhibitor -3%, Giardia FBPA inh -2%, LmPK inh 3% and CHX counter 2.
O=C(Cc1ccc(Cl)cc1)NCCc1csc2nc(-c3ccccc3F)nn12 was read as TbPYK inhibitor 5%.
Screening CCc1ccc(NC2=NCCCS2)cc1 returned RE007 growth inh -30%, Shiga toxin inh 35*, TbPYK inhibitor -20%, Giardia FBPA inh -2%, LmPK inh 1% and CHX counter 15*.
CC(C)(C)NC(=O)Cn1nnc(-c2cccs2)n1 was read as RE007 growth inh 7%, Shiga toxin inh 30*, TbPYK inhibitor -6%, Giardia FBPA inh 1%, LmPK inh 1% and CHX counter 31*.
For CCOc1ccc(-c2nonc2NC(=O)c2oc3c(C)c(C)ccc3c2C)cc1OCC the results were TbPYK inhibitor -3%.
`COc1ccc(C2=NN(C(=O)c3cccs3)C(c3ccccc3O)C2)cc1` (configuration not stated) gave RE007 growth inh 7%, Shiga toxin inh 87, TbPYK inhibitor -3%, Giardia FBPA inh 9%, LmPK inh -2% and CHX counter 26*.
Screening Cc1nc(NC(=O)c2csc3ccccc23)sc1C returned RE007 growth inh -21%, Shiga toxin inh 123*, TbPYK inhibitor -4%, Giardia FBPA inh -11%, LmPK inh -1% and CHX counter 39*.
CCOc1ncccc1C(=O)OCC(=O)c1cc(C)n(Cc2ccco2)c1C was read as RE007 growth inh -4%, Shiga toxin inh 67*, TbPYK inhibitor -5%, Giardia FBPA inh -6%, LmPK inh -2% and CHX counter 27*.
Screening Cc1nc(-c2cc(-c3nc(-c4ccc(C(F)(F)F)cc4)no3)no2)cs1 returned RE007 growth inh 1%, Shiga toxin inh 11, TbPYK inhibitor 2%, Giardia FBPA inh 6%, LmPK inh 5% and CHX counter 9.
`CNC(=O)c1cc2cccc(OC)c2oc1=O` gave RE007 growth inh 1%, Shiga toxin inh -5, TbPYK inhibitor 1%, Giardia FBPA inh 0%, LmPK inh 1% and CHX counter 0.
For COC(=O)C1C(=O)C=C(Nc2ccc(F)cc2F)CC1c1ccccc1 (configuration not stated) the results were RE007 growth inh -9%, Shiga toxin inh 55, TbPYK inhibitor -6%, Giardia FBPA inh 13%, LmPK inh 2% and CHX counter 21*.
Screening Cc1ccc(C2=NN(CCC(=O)NCc3ccc4c(c3)OCO4)C(=O)CC2)cc1 returned RE007 growth inh 4%, Shiga toxin inh -4, TbPYK inhibitor -3%, Giardia FBPA inh 7%, LmPK inh -2% and CHX counter 20*.
`COc1ccc(C)cc1NC(=O)NNC(=O)C(C)Oc1ccc([N+](=O)[O-])cc1` (configuration not stated) gave RE007 growth inh -7%, Shiga toxin inh -11, TbPYK inhibitor -4%, Giardia FBPA inh 4%, LmPK inh -6% and CHX counter -2.
Screening CCC(=O)N1CCc2cc(Br)cc(S(=O)(=O)N(CC)Cc3ccccc3)c21 returned TbPYK inhibitor -1%.
`Cc1ccnc(NC(=S)NC(=O)/C=C/c2ccccc2)c1` gave RE007 growth inh -6%, Shiga toxin inh 61*, TbPYK inhibitor 1%, Giardia FBPA inh -5%, LmPK inh -2% and CHX counter 32*.

Bioassay records (PubChem)
